SMILES strings stand for the structures. This is part of a sample that, as a whole, favours compounds with a hit. Of some 79,000 tested, about 15% had one in any assay. Unmarked numbers belong to inactive results. The source made the active and inactive calls. No stated cut-off is given here; in the data, active means growth inhibition above about 70%; inactive means the rest.

Assay [1] in a line: NCI Yeast Anticancer Drug Screen. Data for the rad50 strain (AID 155).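 Further: 0% = growth of vehicle-only cultures of the same strain.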 To be noted: S. cerevisiae rad50 strain growth inhibition; at 50.0 µM; stronger effect = higher value. The method in brief: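 Vehicle-treated cultures provide the reference for the growth inhibition reported for compound-exposed, repair-deficient yeast.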
Assay [2] can be described thus: NCI Yeast Anticancer Drug Screen. Data for the mec2-1 strain (AID 157). To be noted: S. cerevisiae mec2-1 strain, at 50.0 µM, stronger effect = higher value. The method in brief:
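Yeast mec2-1 mutant treated with compound. Readout: growth inhibition vs vehicle controls.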

The nature of assay [3]: NCI Yeast Anticancer Drug Screen. Data for the sgs1 mgt1 strain (AID 161).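 Further: 0% = growth of cultures given vehicle only.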 Conditions: S. cerevisiae sgs1 mgt1 strain, at 50.0 µM, stronger effect = higher value. An outline of the steps: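 Genetically altered yeast, compound exposure, growth inhibition relative to vehicle.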
The nature of assay [4]: NCI Yeast Anticancer Drug Screen. Data for the cln2 rad14 strain (AID 165).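 Further: 0% = growth equal to vehicle treated cultures.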 Conditions: S. cerevisiae cln2 rad14 strain, at 50.0 µM, stronger effect = higher value. An outline of the steps:
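cln2 rad14 yeast strain; compound exposure; growth inhibition read vs vehicle controls.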

Assay [5] can be described thus: NCI Yeast Anticancer Drug Screen. Data for the bub3 strain (AID 167). Conditions: S. cerevisiae bub3 mutant strain, at 50.0 µM, stronger effect = higher value. An outline of the steps: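 Mutant yeast screening strain plus compound; vehicle-treated cultures serve as the 0% inhibition reference.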
Assay [6] in a line: NCI Yeast Anticancer Drug Screen. Data for the mlh1 rad18 strain (AID 175). To be noted: S. cerevisiae mlh1 rad18 strain growth inhibition; at 50.0 µM; stronger effect = higher value. An outline of the steps: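 Yeast w/ defined DNA-repair lesions; compound exposure; growth vs vehicle controls → % inhibition.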

With `O=C1NC(c2cccc3ccccc23)Nc2ccccc21` (stereo unspecified), the growth inhibition in assay [1] is 3.05%; in assay [2] it was -14.8%; in assay [3] it was 9.2%; in assay [4] it was -6.6%; in assay [5] it was 0.85%; in assay [6] it was 0.8%.

For the compound `OC1CCCSC1` (stereo unspecified), the growth inhibition in assay [1] is 18.1%; in assay [2], -15.9%; in assay [3], 12.8%; in assay [4], 4.75%; in assay [5] it was 16.6%; in assay [6] it was 27.9%.

For `C/C(=C/C(C)C)C(C)(C#N)C(N)=O` (stereo unspecified), the growth inhibition in assay [1] was 8.75%; in assay [2] it was 5.8%; in assay [3], 1.2%; in assay [4], 8.25%; in assay [5], 8.75%; in assay [6] it was 4.35%.

On to `O=Cc1c2c(cc3c1CC1(C3)Cc3cc4c(c(C=O)c3C1)CCC4)CCC2`, for which the growth inhibition in assay [1] was -26.4%; in assay [2] it was -40.1%; in assay [3], -25.9%; in assay [4] it was 3.7%; in assay [5] it was 26.8%; in assay [6], 1.35%.

For the compound `COc1cc(OC)cc(N(C)Cc2cnc3nc(N)nc(N)c3c2C)c1`, the growth inhibition in assay [1] was 0.75%; in assay [2], 11.7%; in assay [3], 15.6%; in assay [4], 11.3%; in assay [5], 12.3%; in assay [6], -3.45%.

On to `O=C1Nc2ccccc2C2=C3CCCCC3=NNC12` (stereo unspecified), for which the growth inhibition was 97.7% (active) in assay [1]; 93.8% (active) in assay [2]; 97.7% (active) in assay [3]; 68.2% in assay [4]; 97.5% (active) in assay [5]; 86% (active) in assay [6].

`CC(=O)C1=C(O)C(CSCc2ccccc2)NC1=O` (stereo unspecified): the growth inhibition in assay [1] is 10.8%; in assay [2], 0.65%; in assay [3], 5.95%; in assay [4], -2.9%; in assay [5], 15.1%; in assay [6] it was 15.2%.

For `O=C(NCCCCCCNC(=O)c1cc(-c2ccccc2)nc2ccccc12)c1cc(-c2ccccc2)nc2ccccc12`, the growth inhibition in assay [1] was -33%; in assay [2] it was -18%; in assay [3], -42.6%; in assay [4], -17.4%; in assay [5], -27.3%; in assay [6] it was -17.4%.

As for `O=Cc1cccc2ccc3cccc(C(=O)O)c3c12`, the growth inhibition in assay [1] was 34%; in assay [2], 12%; in assay [3], 17.9%; in assay [4] it was 13.2%; in assay [5], 30.1%; in assay [6] it was -8.7%.

As to `CCC1(C)CCC(C)(CC)c2cc(C)ccc21` (stereo unspecified), the growth inhibition is 9.9% in assay [1]; 9.15% in assay [2]; -6.95% in assay [3]; -16.8% in assay [4]; 8.4% in assay [5]; 25.9% in assay [6].

For `COc1cc2c(c(OC)c1OC)-c1ccc(OC)c(=O)cc1C(NC(=O)CCCCCNc1ccc(N=[N+]=[N-])cc1[N+](=O)[O-])CC2` (stereo unspecified), the growth inhibition was 88.5% (active) in assay [1]; 84.4% (active) in assay [2]; 45% in assay [3]; 36% in assay [4]; 12.8% in assay [5]; 84.3% (active) in assay [6].

With `Clc1ccc2c(N3CCC(CCC4CCN(c5ncnc6cc(Cl)ccc56)CC4)CC3)ncnc2c1`, the growth inhibition is -17.9% in assay [1]; -21.6% in assay [2]; -7.4% in assay [3]; -39.4% in assay [4]; -14.6% in assay [5]; -14.2% in assay [6].

Turning to `COc1cc(C)c(C(=O)/C=C/c2cc(OC)c(O)c(OC)c2)cc1O`, the growth inhibition in assay [1] was 55.7%; in assay [2], 36.9%; in assay [3] it was 39.6%; in assay [4], 35.6%; in assay [5] it was 46.2%; in assay [6], 46.7%.

With `Nc1ncc(C(=O)O)c(N)n1`, the growth inhibition in assay [1] was 15.8%; in assay [2], 4.6%; in assay [3], 3.75%; in assay [4], -19.2%; in assay [5], -12.3%; in assay [6] it was 33.6%.

As to `Cc1cc2nc(-c3ccccc3O)[nH]c2cc1C`, the growth inhibition was -14.2% in assay [1]; -29.9% in assay [2]; -5.25% in assay [3]; 2.1% in assay [4]; -29.6% in assay [5]; 9.35% in assay [6].

With `COc1ccc(OC(C)C(=O)O)cc1` (stereo unspecified), the growth inhibition in assay [1] was 13.2%; in assay [2], 10.5%; in assay [3], 3.5%; in assay [4] it was -31.5%; in assay [5], 13.3%; in assay [6] it was 6.25%.

With `CC(=O)Oc1cc(I)cc(C(=O)O)c1`, the growth inhibition is -10% in assay [1]; 9.85% in assay [2]; -1.05% in assay [3]; -9.15% in assay [4]; 3.3% in assay [5]; -10.4% in assay [6].

For `CCCCCCCCCCCCCCCCC(NC(C)=O)(C(=O)OCC)C(=O)OCC`, the growth inhibition in assay [1] is 23.9%; in assay [2], 1.65%; in assay [3], 20.9%; in assay [4], 30.2%; in assay [5], -1.25%; in assay [6] it was 23.6%.

Turning to `Cc1csc[n+]1C/C(=N/O)c1ccc(I)cc1`, the growth inhibition in assay [1] is 36.2%; in assay [2], -3.75%; in assay [3], 14.8%; in assay [4], 3.65%; in assay [5] it was 2.75%; in assay [6], 17.1%.

Take `Cc1ccccc1CCOC(=O)c1cc([N+](=O)[O-])cc([N+](=O)[O-])c1`: the growth inhibition was -19% in assay [1]; 2.2% in assay [2]; -10.9% in assay [3]; 4.1% in assay [4]; 5.45% in assay [5]; -16.4% in assay [6].

With `CCC/C=C1\CCC(CN(C)C)C1=O` (stereo unspecified), the growth inhibition in assay [1] was -9.8%; in assay [2], 7.85%; in assay [3], 18.6%; in assay [4], -1.4%; in assay [5], -11.9%; in assay [6], 15.1%.

These data come from PubChem BioAssay (NCI).
